PubChem BioAssay (Tox21)
Inconclusive results are not listed. Activity calls are given as the source filed them. Unless noted, calls follow the shape of the dose curve; as a rule, active = well fitted curve in the direction sought with a large enough effect in the repeat runs; inconclusive = weak or mixed curves; inactive = no such curve, though single readings can be large; an effect the other way counts as inactive or inconclusive. Positions of bridges follow the written chain, without caps; N, C: chain ends. Non-standard residues stand in square brackets, D forms with d. Residues, ends and D or L forms follow the SMILES beside them. hArg = N=C(N)NCCCC[C@H](N)C(=O)O; Mpa = O=C(O)CCS

Experiments:
[1] = qHTS assay to test for compound auto fluorescence at 535 nm (green) in HEK293 cells (AID 720680)
[2] = qHTS assay to test for compound auto fluorescence at 460 nm (blue) in HEK293 cell free culture (AID 720681)
Outline: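 Compounds were added to cell-free DMEM with 10% FBS and fluorescence read directly. The blue channel used 405 nm excitation and 460 nm emission, with triamterene as the reference fluorophore.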

[3] = qHTS assay to test for compound auto fluorescence at 590 nm (red) in HEK293 cell free culture (AID 720683)
Outline: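 Cell-free wells of DMEM with 10% FBS received compound, and intrinsic fluorescence was read at excitation/emission 540/590 nm. Values expressed as equivalence to Rose Bengal sodium.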

[4] = qHTS assay to test for compound auto fluorescence at 590 nm (red) in HepG2 cell free culture (AID 720684)
Outline: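 Compound was pinned into wells holding MEM with 10% FBS and no cells, and red fluorescence was read at Ex/Em 540/590 nm. Signal is expressed as auto fluorescence equivalency relative to Rose Bengal sodium.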

[5] = qHTS assay to test for compound auto fluorescence at 460 nm (blue) in HepG2 cell free culture (AID 720685)
Outline: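 Compound (23 nL) or DMSO pinned into cell-free MEM with 10% FBS; blue fluorescence read at 405/460 nm excitation/emission, expressed as auto-fluorescence equivalency to triamterene.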

[6] = qHTS assay to test for compound auto fluorescence at 535 nm (green) in HepG2 cell free culture (AID 720686)
[7] = qHTS assay to test for compound auto fluorescence at 460 nm (blue) in HepG2 cells (AID 720687)
Outline: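 HepG2 cells in MEM with 10% FBS, attached overnight at 37 C, were exposed to compound or DMSO for 1 hr at 37 C, 5% CO2. Blue fluorescence was read at 405/460 nm, with triamterene as reference fluorophore.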

[8] = target: Glucocorticoid receptor (Homo sapiens) (UniProt P04150); test: qHTS assay to identify small molecule agonists of the glucocorticoid receptor (GR) signaling pathway (AID 720691; active = well fitted activation curve with a large enough effect in the signal ratio in the repeat runs, not every such curve was filed as active; the % refers to the signal ratio)
Sequence of Glucocorticoid receptor (Homo sapiens) (P04150 whole entry, looked up): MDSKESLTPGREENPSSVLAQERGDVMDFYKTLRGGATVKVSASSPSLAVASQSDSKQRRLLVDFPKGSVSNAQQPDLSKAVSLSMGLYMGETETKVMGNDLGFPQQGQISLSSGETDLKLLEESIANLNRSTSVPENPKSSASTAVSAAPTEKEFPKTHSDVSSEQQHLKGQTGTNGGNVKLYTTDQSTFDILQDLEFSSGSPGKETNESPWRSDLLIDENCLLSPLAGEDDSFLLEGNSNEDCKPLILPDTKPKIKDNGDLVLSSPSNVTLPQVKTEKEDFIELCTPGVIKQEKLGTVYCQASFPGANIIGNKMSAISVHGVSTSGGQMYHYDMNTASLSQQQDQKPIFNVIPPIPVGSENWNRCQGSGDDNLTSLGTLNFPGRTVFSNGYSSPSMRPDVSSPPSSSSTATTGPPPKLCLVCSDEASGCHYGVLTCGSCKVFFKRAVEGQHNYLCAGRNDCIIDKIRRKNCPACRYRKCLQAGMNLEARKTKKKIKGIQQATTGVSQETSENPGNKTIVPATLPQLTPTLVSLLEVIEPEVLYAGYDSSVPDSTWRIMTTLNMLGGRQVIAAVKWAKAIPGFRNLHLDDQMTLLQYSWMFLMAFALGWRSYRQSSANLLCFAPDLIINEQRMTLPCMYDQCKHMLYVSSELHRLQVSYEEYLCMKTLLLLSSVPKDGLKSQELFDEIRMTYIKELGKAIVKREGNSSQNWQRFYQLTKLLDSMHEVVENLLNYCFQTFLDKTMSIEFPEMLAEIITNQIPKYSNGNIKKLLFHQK
Outline: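 Reporter read-out: fluorescence intensity following 2 h room-temperature LiveBLAzer B/G FRET substrate loading. Prior step: GR-bla HeLa cells held 4 h, then treated 18 h at 37 C.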

[9] = target: Glucocorticoid receptor (Homo sapiens) (UniProt P04150); test: qHTS assay to identify small molecule antagonists of the glucocorticoid receptor (GR) signaling pathway (AID 720692; active = well fitted inhibition curve with a large enough effect in the signal ratio in the repeat runs, not every such curve was filed as active; the % refers to the signal ratio)
Outline: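 Dexamethasone (5 nM final) stimulated a stably integrated GRE-beta-lactamase reporter in HeLa cells during 18 h co-incubation with compounds; signal was quantified as fluorescence intensity of B/G FRET substrate after 2 h.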

[10] = qHTS assay to identify small molecule antagonists of the glucocorticoid receptor (GR) signaling pathway - cell viability counter screen (AID 720693); also: nearly all actives have a fitted effect of over 55% in size
[11] = qHTS assay for identifying genotoxic compounds that show differential cytotoxicity against isogenic chicken DT40 cell lines with known DNA damage response pathways - wild type cell line (AID 743012); also: nearly all actives have a fitted effect of over 60% in size; also: potency is read from the fitted curve at half-maximal effect
Outline: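 Using parental DT40 (300 cells/well), compounds delivered in DMSO incubate 40 h at 37 C/5% CO2. CellTiter-Glo reagent then stands 30 min at room temperature, and luminescence gives cell viability.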

[12] = qHTS assay for identifying genotoxic compounds that show differential cytotoxicity against isogenic chicken DT40 cell lines with known DNA damage response pathways - Rad54/Ku70 mutant cell line (AID 743015); also: nearly all actives have a fitted effect of over 60% in size; also: potency is read from the fitted curve at half-maximal effect
[13] = qHTS assay to identify small molecule antagonists of the androgen receptor (AR) signaling pathway - cell viability counter screen (AID 743033; also: nearly all actives have a fitted effect of over 45% in size)
[14] = qHTS assay to identify small molecule antagonists of the androgen receptor (AR) signaling pathway using the MDA cell line - cell viability counter screen (AID 743041; also: nearly all actives have a fitted effect of over 45% in size)
Outline: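 MDA-kb2 AR-luc cells (MMTV-luciferase, AR/GR responsive) treated with compounds plus R1881 agonist for 16 h at 37C. CellTiter-Fluor added at 15.5 h; fluorescence read after 30 min in the same wells.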

[15] = qHTS assay for identifying genotoxic compounds that show differential cytotoxicity against isogenic chicken DT40 cell lines with known DNA damage response pathways - Rev3 mutant cell line (AID 743014); also: nearly all actives have a fitted effect of over 55% in size; also: potency is read from the fitted curve at half-maximal effect
[16] = qHTS assay to test for compound auto fluorescence at 535 nm (green) in HEK293 cell free culture (AID 720682)
Outline: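 Steps: dispense DMEM/10% FBS into empty wells; pin in compound or DMSO; measure fluorescence at 485/535 nm. Values are fluorescein equivalents.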

[17] = target: Androgen receptor (Homo sapiens) (UniProt P10275); test: qHTS assay to identify small molecule antagonists of the androgen receptor (AR) signaling pathway (AID 743035; active = well fitted inhibition curve with a large enough effect in the signal ratio in the repeat runs, not every such curve was filed as active; the % refers to the signal ratio)
Sequence of Androgen receptor (Homo sapiens) (P10275 whole entry, looked up): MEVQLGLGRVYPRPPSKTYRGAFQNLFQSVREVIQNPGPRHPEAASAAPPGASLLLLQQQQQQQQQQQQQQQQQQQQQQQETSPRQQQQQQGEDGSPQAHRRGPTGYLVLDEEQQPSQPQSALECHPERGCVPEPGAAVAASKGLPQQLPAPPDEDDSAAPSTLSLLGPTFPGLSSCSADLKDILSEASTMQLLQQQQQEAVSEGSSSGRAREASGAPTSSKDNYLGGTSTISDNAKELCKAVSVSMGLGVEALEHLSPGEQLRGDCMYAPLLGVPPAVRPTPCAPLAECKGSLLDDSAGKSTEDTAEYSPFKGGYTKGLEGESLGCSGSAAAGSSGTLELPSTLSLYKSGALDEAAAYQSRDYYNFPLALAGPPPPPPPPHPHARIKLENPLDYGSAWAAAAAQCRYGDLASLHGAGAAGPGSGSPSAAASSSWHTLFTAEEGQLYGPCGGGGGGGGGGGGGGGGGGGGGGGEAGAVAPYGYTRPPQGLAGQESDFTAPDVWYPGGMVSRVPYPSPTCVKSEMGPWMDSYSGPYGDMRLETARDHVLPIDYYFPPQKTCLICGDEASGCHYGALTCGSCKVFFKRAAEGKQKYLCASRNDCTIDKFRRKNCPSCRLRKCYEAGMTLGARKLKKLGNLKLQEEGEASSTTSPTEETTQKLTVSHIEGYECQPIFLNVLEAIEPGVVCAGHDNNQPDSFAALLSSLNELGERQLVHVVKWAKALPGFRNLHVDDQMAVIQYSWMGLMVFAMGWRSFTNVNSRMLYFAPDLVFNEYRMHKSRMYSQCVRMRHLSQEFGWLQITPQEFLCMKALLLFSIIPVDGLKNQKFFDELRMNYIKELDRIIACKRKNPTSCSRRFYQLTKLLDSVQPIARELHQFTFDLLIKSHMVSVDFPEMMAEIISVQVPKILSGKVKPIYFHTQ
Outline: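 Using qHTS, AR-UAS-bla GripTite HEK293 cells received compound, then R1881, and were cultured 16 h at 37C/5% CO2 before a 2 h room-temperature LiveBLAzer B/G FRET substrate step and fluorescence measurement.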

[18] = target: Androgen receptor (Homo sapiens) (UniProt P10275); test: qHTS assay to identify small molecule agonists of the androgen receptor (AR) signaling pathway using the MDA cell line (AID 743040; also: nearly all actives have a fitted effect of over 20% in size)
Outline: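 MDA-kb2 breast carcinoma cells carrying MMTV-luciferase (responsive to AR and GR), plated 5 h then treated 16 h with compounds at 37C, 0% CO2. Read-out was ONE-Glo luminescence after 30 min at room temperature.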

[19] = target: Androgen receptor (Homo sapiens) (UniProt P10275); test: qHTS assay to identify small molecule antagonists of the androgen receptor (AR) signaling pathway using the MDA cell line (AID 743042; also: nearly all actives have a fitted effect of over 55% in size)
Outline: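 MDA-kb2 breast carcinoma cells carrying MMTV-luciferase (AR/GR responsive) were co-treated with compounds and the agonist R1881 for 16 h at 37C. Inhibition read as ONE-Glo luminescence; CellTiter-Fluor fluorescence measured in parallel for cytotoxicity.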

Measured: Potency

Cc1c(Cl)cccc1Cl
inactive: [1] | [2] | [3] | [4] | [5] | [6] | [7] | [8] | [9] | [10] | [11] | [12] | [13] | [14]

Cc1ccc2c(c1)C(=O)c1ccccc1C2=O
active: [11] 48.4 µM | [15] 54.3 µM | [12] 60.9 µM
inactive: [1] | [2] | [3] | [4] | [5] | [6] | [7] | [8] | [10] | [13] | [14]

CCCCCCCCCOC(=O)CCCCC(=O)OCCCCCCC
inactive: [2] | [16] | [3] | [4] | [5] | [6] | [7] | [8] | [9] | [10] | [11] | [15] | [12] | [13] | [14]

CN(C)CCN(C)CCO
inactive: [1] | [2] | [3] | [4] | [6] | [7] | [8] | [10] | [11] | [12] | [13] | [14]

O=C(O)CONC(=O)c1ccccc1
inactive: [1] | [2] | [3] | [4] | [5] | [6] | [7] | [10] | [15] | [13] | [14]

CCCCOCC(C)O (stereo unspecified)
inactive: [2] | [16] | [3] | [4] | [5] | [6] | [7] | [8] | [9] | [10] | [11] | [12] | [13] | [14]

O=C(O)CNC(=O)CNC(=O)CNC(=O)CSC(=O)c1ccccc1
inactive: [1] | [2] | [3] | [4] | [5] | [6] | [7] | [8] | [9] | [10] | [15] | [12] | [13] | [14]

CCC(=O)c1c(O)cc(O)cc1O
inactive: [1] | [2] | [3] | [4] | [5] | [7] | [8] | [9] | [11] | [12] | [17] | [18] | [14] | [19]

CCC(C)C(=O)OCCc1ccccc1 (stereo unspecified)
inactive: [1] | [2] | [3] | [4] | [5] | [6] | [7] | [8] | [9] | [11] | [12] | [13] | [14]

COC(=O)/C=C\C(=O)O
inactive: [2] | [16] | [3] | [4] | [5] | [6] | [7] | [8] | [9] | [10] | [11] | [15] | [13] | [14]

CC(=O)O[Si](C)(OC(C)=O)OC(C)=O
inactive: [1] | [2] | [3] | [4] | [5] | [6] | [7] | [8] | [9] | [10] | [11] | [15] | [12] | [13] | [14]

CC(CO)(CO)CO
inactive: [1] | [2] | [3] | [4] | [6] | [7] | [8] | [9] | [10] | [11] | [12] | [13] | [14]

O=C(Cn1ccnc1[N+](=O)[O-])NCc1ccccc1
inactive: [1] | [2] | [3] | [4] | [5] | [6] | [7] | [8] | [9] | [10] | [11] | [15] | [12] | [13] | [14]

Cc1cc(C)c(C(=O)O)c(C)c1
inactive: [1] | [2] | [3] | [4] | [5] | [6] | [7] | [8] | [9] | [11] | [15] | [12] | [13] | [14]

CC12CCC(C1)C(C)(C)C2O (stereo unspecified)
inactive: [1] | [2] | [3] | [4] | [5] | [6] | [7] | [11] | [15] | [12] | [13] | [14]

Cc1c(N)cccc1Cl
inactive: [1] | [2] | [3] | [4] | [5] | [6] | [7] | [8] | [9] | [10] | [11] | [13] | [14]

NC(=O)[C@@H]1CSSCCC(=O)N[C@@H](CCCCN=C(N)N)C(=O)NCC(=O)N[C@@H](CC(=O)O)C(=O)N[C@@H](Cc2c[nH]c3ccccc23)C(=O)N2CCC[C@H]2C(=O)N1 ([Mpa][hArg]GDWPC-NH2; disulfide 1-7)
inactive: [2] | [16] | [3] | [4] | [5] | [6] | [7] | [8] | [9] | [10] | [11] | [12] | [14]

Cn1c(=O)c2[nH]c(Br)nc2n(C)c1=O
inactive: [1] | [2] | [3] | [4] | [5] | [6] | [7] | [8] | [9] | [15] | [13] | [14]

C=CCCCCCCCCC(=O)OCCCC
inactive: [1] | [2] | [3] | [4] | [5] | [6] | [7] | [10] | [11] | [15] | [12] | [13] | [14]

O=NN(CCCl)C(=O)NC1CCCCC1
inactive: [1] | [2] | [3] | [4] | [5] | [6] | [7] | [11] | [15] | [13] | [14]
